Test results published in the antibiotic and cytotoxicity screens of Wong et al. (2023).
Hit rate of the full screen: of about 39,000 compounds, about 3,300 (8.5%) were called active. The full list was thinned out, with actives kept by preference.

tested on: HepG2; assay: cytotoxicity call (relative viability < 0.9); details: 10 µM

Row | SMILES | cytotoxicity call
1 | COCC(=O)N1CC[C@@H]2N(S(C)(=O)=O)CC[C@@]2(C(=O)N2CCOCC2)CC1 | inactive
2 | Cc1noc(C)c1S(=O)(=O)N(C)C[C@H]1Oc2ccc(NC(=O)c3ccncc3)cc2C(=O)N([C@H](C)CO)C[C@@H]1C | inactive
3 | C[C@@H]1CN([C@H](C)CO)C(=O)c2cc(NC(=O)Nc3ccc(C(F)(F)F)cc3)ccc2O[C@@H](C)CCCCO[C@H]1CN(C)C | inactive
4 | COc1ccc(NC(=O)N(C)C[C@H]2OCCCC[C@H](C)Oc3ccc(NC(=O)Nc4c(C)noc4C)cc3C(=O)N([C@H](C)CO)C[C@@H]2C)cc1 | inactive
5 | C1CCC(C(CC2CCCCN2)C2CCCCC2)CC1.O=C(O)C=CC(=O)O (stereo not drawn) | active
6 | C[C@@H]1CN([C@@H](C)CO)C(=O)c2cc(NS(=O)(=O)c3ccc(F)cc3)ccc2O[C@H]1CN(C)CC1CC1 | inactive
7 | C[C@H](CO)N1C[C@H](C)[C@@H](CN(C)Cc2ccc(-c3ccccc3)cc2)Oc2c(NC(=O)C3CCOCC3)cccc2C1=O | inactive
8 | CC(C)CC#Cc1ccc2c(c1)O[C@H](CN(C)C(=O)NC1CCCC1)[C@@H](C)CN([C@H](C)CO)S2(=O)=O | inactive
9 | NC1(Cc2ccc(Cl)cc2)CCN(c2ncnc3[nH]ccc23)CC1 | active
10 | CCS(=O)(=O)N1C[C@]2(CN(Cc3cc(ccc3F)F)C2)c2c(n(c3cc(ccc23)OC)C)[C@H]1CO | inactive
11 | CC(C)NC(=O)N(C)C[C@@H]1OCCCC[C@@H](C)Oc2ccc(NC(=O)C3CCCCC3)cc2C(=O)N([C@H](C)CO)C[C@H]1C | inactive
12 | C=C[C@](C)(O)CCC=C(C)C | inactive
13 | C[C@@H]1CN([C@@H](C)CO)C(=O)c2cc(NC(=O)C3CCCCC3)ccc2O[C@@H](C)CCCCO[C@@H]1CN(C)Cc1ccc2c(c1)OCO2 | inactive
14 | COc1cccc(S(=O)(=O)N(C)C[C@@H]2Oc3ncc(-c4ccccc4)cc3C(=O)N([C@H](C)CO)C[C@@H]2C)c1 | inactive
15 | Cc1ccc(C(=O)Nc2cccc(C(F)(F)F)c2)cc1Nc1nc(-c2cccnc2)nc2c1cnn2C | active
16 | COc1cccc(S(=O)(=O)N[C@H]2CC[C@@H](CC(=O)NC3CCC3)O[C@@H]2CO)c1 | inactive
17 | COc1ccc(CN(C)C[C@H]2OCCCC[C@@H](C)Oc3ccc(NC(=O)Nc4cccc5ccccc45)cc3C(=O)N([C@H](C)CO)C[C@H]2C)cc1 | inactive
18 | O=C(C[C@@H]1C=C[C@H](NC(=O)C2CCC2)[C@H](CO)O1)NCCCN1CCOCC1 | inactive
19 | C[C@H]1CCCCO[C@H](CN(C)C(=O)Nc2ccc(C(F)(F)F)cc2)[C@@H](C)CN([C@@H](C)CO)C(=O)c2cc(NS(=O)(=O)c3cn(C)cn3)ccc2O1 | inactive
20 | CC=C(C)C(=O)OC1C(OC(C)=O)C2(CO)C(O)CC3(C)C(=CCC4C5(C)CCC(OC6OC(C(=O)O)C(OC7OC(CO)C(O)C(O)C7O)C(O)C6OC6OC(CO)C(O)C(O)C6O)C(C)(CO)C5CCC43C)C2CC1(C)C (stereo not drawn) | active

Row | SMILES | cytotoxicity call
21 | CC(C)NC(=O)Nc1ccc2c(c1)CC(=O)N([C@@H](C)CO)C[C@H](C)[C@H](CN(C)S(=O)(=O)c1ccc(Cl)cc1)O2 | inactive
22 | Cc1cc2nc3c(=O)[nH]c(=O)nc-3n(CC(O)C(O)C(O)COP(=O)([O-])O)c2cc1C.[Na+] (stereo not drawn) | active
23 | C[C@H](CO)N1C[C@H](C)[C@@H](CN(C)Cc2ccc(C(=O)O)cc2)OCCCC[C@H](C)Oc2ccc(NS(=O)(=O)c3ccccc3)cc2C1=O | inactive
24 | CC(C)NC(=O)N(C)C[C@@H]1Oc2ccc(NC(=O)NC3CCCCC3)cc2C(=O)N([C@H](C)CO)C[C@H]1C | inactive
25 | C[C@@H](CO)N1C(=O)[C@@H]2[C@H]3C(=O)OCCC=C[C@H]3O[C@]23C=CCN(Cn2nnc4ccccc42)C(=O)[C@@H]13 | inactive
26 | OCCC[C@@H](O)c1ccc(OCCO)cc1 | inactive
27 | CC(C)CC#Cc1ccc2c(c1)O[C@@H](CN(C)C(=O)Cc1ccccn1)[C@@H](C)CN([C@@H](C)CO)S2(=O)=O | inactive
28 | O=C(O)CNC(=O)c1cc2ccccc2[nH]1 | inactive
29 | Cc1cccn2c(CN)cnc12 | inactive
30 | C[C@@H]1CN([C@H](C)CO)C(=O)c2cc(NS(=O)(=O)c3ccc(Cl)cc3)ccc2O[C@@H](C)CCCCO[C@@H]1CN(C)C(=O)c1ccncc1 | inactive
31 | C[C@H]1CN([C@@H](C)CO)C(=O)c2c(c3ccccc3n2C)-c2ccccc2CO[C@H]1CN(C)CC1CCCCC1 | inactive
32 | C[C@H](CO)N1C[C@H](C)[C@@H](CN(C)C(=O)Nc2cccc3ccccc23)Oc2c(NC(=O)CCCCCC(=O)Nc3ccccc3N)cccc2C1=O | inactive
33 | CCS(=O)(=O)Nc1ccc2c(c1)/C(=C(/Nc1ccc(CN3CCCCC3)cc1)c1ccccc1)C(=O)N2 | active
34 | C[C@@H]1CN([C@H](C)CO)S(=O)(=O)c2ccc(C#Cc3ccc(F)cc3)cc2O[C@H]1CN(C)C(=O)CN(C)C | active
35 | COc1ccc(S(=O)(=O)Nc2ccc3c(c2)CC(=O)N([C@@H](C)CO)C[C@H](C)[C@@H](CN(C)S(=O)(=O)c2ccccc2)O3)cc1 | inactive
36 | NNc1ccc2nncn2n1 | inactive
37 | Cc1ccc2sc(N(CCCN(C)C)C(=O)c3ccc(S(=O)(=O)N(C)C4CCCCC4)cc3)nc2c1C | active
38 | Nc1ncn([C@H]2C[C@H](O)[C@@H](CO)O2)c(=O)n1 | inactive
39 | C[C@@H]1CN([C@@H](C)CO)S(=O)(=O)c2ccc(-c3cccnc3)cc2O[C@@H]1CN(C)C(=O)c1ccc2c(c1)OCO2 | inactive
40 | C[C@@H]1CN([C@@H](C)CO)C(=O)c2cc(NC(=O)Nc3ccc(F)cc3)ccc2O[C@@H](C)CCCCO[C@H]1CN(C)Cc1ccc2c(c1)OCO2 | active

Row | SMILES | cytotoxicity call
41 | Cc1ccc(S(=O)(=O)Nc2ccc3c(c2)C(=O)N([C@@H](C)CO)C[C@H](C)[C@@H](CN(C)S(=O)(=O)c2ccc(F)cc2)OCCCC[C@@H](C)O3)cc1 | inactive
42 | Cc1noc(C)c1NC(=O)Nc1ccc2c(c1)C(=O)N([C@H](C)CO)C[C@H](C)[C@H](CN(C)C(=O)C1CCCCC1)OCCCC[C@H](C)O2 | inactive
43 | C[C@H](CO)N1C[C@H](C)[C@H](CN(C)Cc2ccc(Cl)c(Cl)c2)Oc2c(NC(=O)Nc3cccc4ccccc34)cccc2C1=O | inactive
44 | C[C@@H]1CN([C@H](C)CO)C(=O)c2cc(NS(=O)(=O)c3cccs3)ccc2O[C@@H](C)CCCCO[C@@H]1CN(C)S(=O)(=O)c1ccc(Cl)cc1 | active
45 | C[C@H](CO)N1C[C@H](C)[C@H](CN(C)C(=O)Nc2ccc(C(F)(F)F)cc2)Oc2ccc(NC(=O)Cc3cn(C)c4ccccc34)cc2C1=O | inactive
46 | C[C@H]1CN([C@@H](C)CO)C(=O)c2cc(NS(=O)(=O)c3cccs3)ccc2O[C@H]1CN(C)S(C)(=O)=O | inactive
47 | C[C@H]1CN([C@@H](C)CO)C(=O)c2cc(NS(=O)(=O)c3ccccc3)ccc2O[C@H]1CN(C)S(C)(=O)=O | inactive
48 | C[C@H](CO)N1C[C@H](C)[C@H](CN(C)Cc2ccc(Cl)c(Cl)c2)Oc2ccc(NS(=O)(=O)c3ccc(Cl)cc3)cc2CC1=O | active
49 | C[C@@H]1O[C@H](O[C@@H]2[C@H](O)C[C@@]3(C)[C@@H](CC[C@]4(C)[C@H]3CC=C3[C@H]5CC(C)(C)CC[C@@]5(C(=O)O[C@H]5O[C@@H](C)[C@@H](O)[C@H](O[C@H]6OC[C@@H](O)[C@@H](O)[C@@H]6O)[C@H]5O[C@@H]5O[C@H](C)[C@H](O)[C@H](O[C@@H]6OC[C@H](O)[C@H](O[C@@H]7O[C@H](C)[C@@H](O)[C@H](O)[C@@H]7O)[C@H]6O)[C@H]5O)[C@@H](O)C[C@@]34C)[C@]2(C)CO)[C@@H](O)[C@H](O[C@H]2OC[C@@H](O)[C@@H](O[C@H]3OC[C@@H](O[C@H]4OC[C@@](O)(CO)[C@@H]4O)[C@@H](O)[C@@H]3O)[C@@H]2O)[C@@H]1O | inactive
50 | CC(=O)N[C@H]1[C@H](O[C@H]2CC[C@]3(C)[C@H]4CC=C5[C@@H]6CC(C)(C)CC[C@]6(C(=O)O[C@H]6OC[C@@H](O)[C@@H](O)[C@@H]6O)[C@@H](O)C[C@@]5(C)[C@]4(C)CC[C@H]3C2(C)C)O[C@H](CO[C@H]2OC[C@@H](O)[C@@H](O[C@H]3OC[C@@H](O)[C@@H](O)[C@@H]3O)[C@@H]2O)[C@@H](O[C@@H]2O[C@@H](C)[C@H](O)[C@@H](O)[C@H]2O[C@@H]2O[C@@H](C)[C@H](O)[C@@H](O)[C@H]2O)[C@@H]1O | active
51 | C[C@H]1CN([C@@H](C)CO)C(=O)c2cc(NS(=O)(=O)c3ccccc3)ccc2O[C@@H]1CN(C)Cc1ccc(Cl)c(Cl)c1 | inactive
52 | Cc1noc(C)c1NC(=O)Nc1ccc2c(c1)C(=O)N([C@@H](C)CO)C[C@@H](C)[C@H](CN(C)Cc1ccc(Cl)c(Cl)c1)OCCCC[C@H](C)O2 | inactive
53 | COc1cc(C2c3cc4c(cc3C(OC3OC5COC(C)OC5C(O)C3O)C3COC(=O)C23)OCO4)cc(OC)c1O (stereo not drawn) | inactive
54 | COc1ccc2c3c(n(c2c1)C)[C@H](CO)N(C[C@]13CCN(CC1)C(=O)Nc1ccc(cc1F)F)C(=O)Nc1ccc(cc1)F | inactive
55 | C[C@@H]1ON(c2ccc(I)cc2)[C@H](c2ccc(OC(=O)OC(C)(C)C)cc2)[C@H]1C(=O)N1C(=O)OC[C@H]1Cc1ccccc1 | inactive
56 | COc1ccc(NC(=O)Nc2ccc3c(c2)C(=O)N([C@H](C)CO)C[C@H](C)[C@@H](CN(C)Cc2ccc(Cl)c(Cl)c2)O3)cc1 | inactive
57 | C[C@@H]1CN([C@@H](C)CO)S(=O)(=O)c2ccc(C#Cc3ccncc3)cc2O[C@H]1CN(C)S(=O)(=O)c1ccc(F)cc1 | active
58 | c1coc(CNC[C@H]2Cn3nncc3CO2)c1 | inactive
